High-throughput results deposited in PubChem BioAssay by National Center for Advancing Translational Sciences (NCATS).
This is a sample that favours compounds with a hit; in the whole collection about 8% have one here.
SARS PLpro yeast = blocks SARS-CoV papain-like protease in a yeast assay; actives 0.19% (n = 330,000); S. cerevisiae expressing SARS-CoV PLpro, growth rescue; Potency, µM (titrated, usually from 32.9 µM), hits mostly activators; calls by dose curve; note: nearly all actives have a fitted effect of over 55% in size
LASV entry inh = inhibitors of Lassa virus binding or cell entry | Lassa virus pseudotype entry inhibition, cell reporter | Potency, µM (series often up to 37.9 µM), hits mostly inhibitors | actives 1.2% (n = 300,000) | AID 540256; calls by dose curve; tested in HEK293 cells; note: nearly all actives have a fitted effect of over 50% in size
HCV inhibitor = HCV inhibition | Huh7.5.1 HCVcc-Cre infection, luciferase reporter, 44 h | Potency, µM (series often up to 41.8 µM), most hits filed as inhibitors | actives 3.4% (n = 340,000) | AID 651820; active = well fitted inhibition curve with a large enough effect; inconclusive = small, poorly fitted or top-dose-only effect, or another doubt; inactive = no such curve, though single readings can be large or run the other way
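A cell-based infection assay in which seeded cells (1,000 per well) receive test compound after 4 h, are inoculated with HCVcc-Cre at approximately 0.5 moi, and are incubated 44 h before luminescence detection.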
Marburg entry inh = inhibitors of Marburg virus binding or cell entry; Marburg virus pseudotyped entry inhibition, cell reporter; Potency, µM (titrated, usually from 37.8 µM), hits mostly inhibitors; actives 1.8% (n = 300,000); calls by dose curve; tested in HEK293 cells
HCMV inh = inhibitors of human cytomegalovirus; actives 4.5% (n = 410,000); HFF cells, HCMV-luciferase reporter, 72 h; hits give low values; AID 1259415; activity change, negative = inhibition, % at 57.5 µM; in the data active = activity change below about -60%; inconclusive = no clear call, values can overlap the other calls; inactive = above about -39%
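Cell-based, HFFs, 1000 cells/well, 16 h 37C; cpds in DMSO + HCMV-luc, MOI 1 PFU/cell; 72 h 37C; OneGlo luminescence after 5 min RT; norm. to buffer vs Salinomycin 10uM.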
FMDV antiviral = blocks foot and mouth disease virus; FMDV antiviral cell-based qHTS; Potency, µM (series often up to 57.9 µM), most hits filed as inhibitors; actives 1.2% (n = 410,000); AID 1159524; calls by dose curve; tested in HEK293T cells; note: read-out not given here; nearly all actives have a fitted effect of over 45% in size
Numbers stand for hits; 0 = inactive; ? = inconclusive; - = not tested or not shown; [ ] = dose if it differs, or a comment.

SMILES	SARS PLpro yeast	LASV entry inh	HCV inhibitor	Marburg entry inh	HCMV inh	FMDV antiviral
CCOCc1c(C(=O)Nc2cc(OCC)c(N3CCOCC3)cc2OCC)oc2ccccc12	0	0	0	0	0	?
c1ccc2c(c1)-c1cccc3cccc-2c13	0	-	?	-	0	0
COc1ccc(-c2csc(C3=C(O)CN(Cc4ccc(S(N)(=O)=O)cc4)C3=N)n2)cc1OC	0	0	0	0	0	0
Cn1ccc2cc(-c3ccc4ncnc(NCc5cccs5)c4c3)ccc21	0	-	-	-	-71.9	?
C[N+](C)(C)CC1CCCC(C[N+](C)(C)C)C1=O (stereo not given)	-	?	2.24µM	10µM	0	?
Cc1ccc(C(=O)c2oc3ccccc3c2NC(=O)COc2ccccc2C)cc1	-	0	-	0	0	0
Cc1ccc2c(CC(=O)Nc3c(C(=O)Nc4cccc(Cl)c4)oc4ccccc34)coc2c1C	-	0	-	0	0	0
COc1ccc(CNC(=O)c2cnn3c(C(F)F)cc(C)nc23)cc1OC	0	-	10µM	-	0	?
C[C@H]1CC[C@@]2(C)[C@@H](CC[C@@H]3[C@@H]2CC[C@]2(C)[C@@H](O)CC[C@@H]32)C1	0	-	0	-	-100	0
CC(C)c1nn2c(=O)cc(COC(=O)c3cccs3)nc2s1	-	?	-	-	0	0
CCc1cc(=O)oc2cc(C)c3c(C)coc3c12	0	0	11µM	?	0	0
Cn1c(N)c(S(=O)(=O)c2ccc(Br)cc2)c2nc3ccccc3nc21	0	0	0	6.31µM	0	0
O=C(OC1CNC(C#Cc2cc3ncnc(Nc4ccc5c(cnn5Cc5ccccc5)c4)c3s2)C1)N1CCOCC1 (stereo not given)	-	1.3µM	-	-	-	-
O=C(COC(=O)c1cccs1)Nc1nc(-c2ccccc2)cs1	0	?	0	0	0	0
CC(=O)C1=CN(CCc2c[nH]c3ccccc23)C(=O)NC1c1ccccc1 (stereo not given)	-	-	-	0	-	-
O=C(Cc1cccs1)Nc1nc(-c2ccccc2)cs1	0	1.64µM	?	?	0	?
CC1C(NC(=O)/C(=N/OC(C)(C)C(=O)O)c2csc(N)n2)C(=O)N1S(=O)(=O)O (stereo not given)	-	-	-	-	-	0
Cc1ccccc1N1CCN(CCCN2C(=O)CC(=C(c3ccccc3)c3ccccc3)C2=O)CC1	0	0	?	0	0	0
O=C(Nc1ccc(F)cc1F)N1CCCC(c2nc(-c3ccc(F)cc3)no2)C1 (stereo not given)	0	0	?	0	?	0
CN(C)CCn1c(=N)n(CC(O)c2ccc(Cl)c(Cl)c2)c2ccccc21 (stereo not given)	0	-	7.08µM	-	0	?
CCCCC[C@H](O)/C=C/C=C\C=C\C=C\[C@@H](O)[C@@H](O)CCCC(=O)O	-	-	-	-	-	0[0.463 µM]
Brc1cccc(CNc2nc3ccccc3n2CCN2CCCCC2)c1	0	-	?	-	?	0
CCOC(=O)c1cn2nc(N3CCCC3)ccc2n1	0	1.4µM	0	3.5µM	0	0
C[C@@]12C(=O)N(c3cccc(Cl)c3)C(=O)N1[C@@H]1c3ccccc3OC[C@@H]1[C@H]2c1ccccc1	0	-	?	-	0	0
CCN(CC)S(=O)(=O)c1ccc2oc(SCc3ccc(F)cc3)nc2c1	0	11µM	?	?	?	?
SMILES	SARS PLpro yeast	LASV entry inh	HCV inhibitor	Marburg entry inh	HCMV inh	FMDV antiviral
O=C(Cc1ccc(NC(=O)N2CCCCc3ccccc32)cc1)NCc1ccccc1Br	-	?	-	-	0	0
Cc1cccc(S(=O)(=O)c2c(N)n(/N=C/c3ccccc3)c3nc4ccccc4nc23)c1	0	0	0	?	0	0
CCOc1ccc(NC(=O)Nc2cc(OCC(F)(F)F)cc(OCC(F)(F)F)c2)cc1	0	?	?	?	0	0
Cc1ccc(-c2noc(C3CCCN(C(=O)c4c(F)cccc4F)C3)n2)cc1 (stereo not given)	0	0	-	0	?	0
O=C(c1c(F)cccc1F)N1CCCC(c2nc(-c3ccc(Cl)cc3)no2)C1 (stereo not given)	0	-	11µM	-	0	0
CC(C)CC(C)N (stereo not given)	0	-	?	-	0	0
Cc1[nH]c(=S)[nH]c(=O)c1CCOc1ccccc1	0	0	0	0	0	0
COc1ccccc1NC(=O)c1c([N+](=O)[O-])c(C(C)(C)C)nn1C	0	0	0	0	-67.7	0
Cc1cc(NC(=O)CSc2nc3cc(Cl)ccc3o2)no1	0	0	0	0	0	0
COC(=O)c1nnn(CC(=O)Nc2c(C)cccc2C)c1N	-	?	-	?	0	0
OC(CNc1nc(C(F)(F)F)nc2ccccc12)c1ccccc1 (stereo not given)	0	?	?	?	-66	0
O=C(Nc1ccccc1C(=O)Nc1ccc2c(c1)OCO2)c1ccco1	0	?	13µM	?	0	0
S=c1[nH]nc(-c2ccco2)n1-c1ccc(Cl)cc1	0	0	0	0	-61	0
CCC(C#N)(CC)P(=S)(c1ccccc1)c1ccccc1	0	0	0	0	-73	0
O=C(C1CCN(S(=O)(=O)c2cccs2)CC1)N1CCCC(C(F)(F)F)C1 (stereo not given)	?	0	0	0	-98	0
CCOC(=O)C(/C(C)=N/NC(=O)C1CC1c1ccccc1)C(C)C (stereo not given)	0	2.06µM	0	0	0	?
CCc1ccc(N=C2NC(=O)CC(C(=O)Nc3ccc(OC)cc3)S2)cc1 (stereo not given)	-	0	-	0	0	0
